MITF primary = MITF inhibitors, primary screen, biochemical, AlphaScreen, human | Microphthalmia-associated transcription factor (Homo sapiens), O75030 | AlphaScreen MITF homodimerization, bead proximity signal | inhibition, % at 2.6 µM | actives 0.91% (n = 650,000); in the data active = inhibition above about 50%;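 also: 0% = vehicle wells with protein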
Target sequence (O75030 whole entry, looked up): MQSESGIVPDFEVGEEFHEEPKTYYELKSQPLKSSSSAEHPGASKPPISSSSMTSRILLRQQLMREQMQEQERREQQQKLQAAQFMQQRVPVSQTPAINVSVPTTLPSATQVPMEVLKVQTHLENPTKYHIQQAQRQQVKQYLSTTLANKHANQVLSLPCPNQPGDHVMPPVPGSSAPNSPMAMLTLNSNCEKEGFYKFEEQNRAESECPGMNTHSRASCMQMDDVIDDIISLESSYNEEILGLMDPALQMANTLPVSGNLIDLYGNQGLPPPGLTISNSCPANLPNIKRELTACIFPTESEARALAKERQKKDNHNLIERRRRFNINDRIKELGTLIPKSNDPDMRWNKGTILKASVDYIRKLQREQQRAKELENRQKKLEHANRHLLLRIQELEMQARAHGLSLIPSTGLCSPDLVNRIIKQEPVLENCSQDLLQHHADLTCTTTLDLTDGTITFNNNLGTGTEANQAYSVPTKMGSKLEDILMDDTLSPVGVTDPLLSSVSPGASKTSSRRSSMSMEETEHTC
GPR151 activ = activators of human GPR151, primary screen, cell-based, PathHunter beta-arrestin, luminescence. PathHunter beta-arrestin GPR151 cells. actives 1% (n = 650,000). activation, % at 11.2 µM. G-protein coupled receptor 151 (Homo sapiens), Q8TDV0; in the data active = activation above about 4.9%;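 also: 0% = median of compound wells and 100% = cells with positive control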
TEAD-YAP inh = TEAD-YAP interaction inhibition, primary screen, TEAD-YAP interaction inhibitor project, luminescence, HEK-TIYL cells; inhibition, % at 9.12 µM; TEAD-Gal4/YAP UAS-luciferase luminescence; actives 1.4% (n = 640,000); in the data active = inhibition above about 32%;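 also: 0% = median of test compound wells and 100% = reference inhibitor wells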
FBW7 activator = FBW7 E3 ligase activators, primary screen, biochemical, AlphaScreen, human. AlphaScreen FBW7–phospho-cyclin E peptide binding, activator screen. actives 0.13% (n = 650,000). normalized activity (activation), % at 26.1 µM. AID 1259310, 2017. F-box/WD repeat-containing protein 7 (Homo sapiens), Q969H0; in the data active = normalized activity above about 1.9%;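 also: purified mutant Fbw7 with reduced substrate affinity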
* hit, by the source's call. Only some compounds are listed: those with a hit (about 3.4% of all), similar ones and a draw of the others.

SMILES	MITF primary	GPR151 activ	TEAD-YAP inh	FBW7 activator
CC(C)C[C@H]1NC(=O)[C@H]2CN(C(=O)c3ccc(F)cc3)CCN2C1=O	-4.5	0.0	-11.7	-0.2
COC(CNC(=O)c1ccc2c(c1)N=C(C)c1ccccc1S2)OC	13.5	0.2	10.3	0.2
CCOC(=O)N1CCc2c(sc(NC(=O)/C=C/c3ccccc3)c2C#N)C1	-8.8	-2.0	34.7*	0.0
O=C(C1CN(Cc2ccc(Cl)s2)CCN1C(=O)c1cccnc1)N1CCCC1 (stereo not drawn)	-0.2	3.5	1.1	0.0
CC(=O)N1CC(=O)N=C1SCC(=O)Nc1nc2c(s1)CCCC2	3.8	0.5	-7.3	-0.1
CCN(CC)CCCOc1ccccc1[N+](=O)[O-]	5.5	-0.5	-11.6	0.0
CCN(CC)S(=O)(=O)c1ccc(N/N=C/c2ccc(O)cc2O)nc1	40.9	-0.5	59.4*	-0.3
Cc1ccc(S(=O)(=O)N2CCC(C)CC2)cc1C(=O)O	-17.4	0.7	-0.5	-0.1
N#Cc1c(NC(=O)CCc2ccccc2)sc2c1CCC2	-5.1	0.9	39.5*	0.0
CCOC(=O)C1CCN(S(=O)(=O)c2ccc3c(c2)SC(C)CN3C(C)=O)CC1 (stereo not drawn)	7.8	1.2	21.2	0.9
COc1ccc2c(c1)c(=O)oc1cc(OCC(=O)N(C)c3ccccc3)ccc12	52.1*	-0.2	-0.1	0.8
Cc1ccc(N2C(=O)C(Cl)=C(Nc3cccc(O)c3)C2=O)c(C)c1	31.6	-1.1	35.7*	0.5
CCC(Sc1nnc2c3ccccc3n(C)c2n1)C(=O)Nc1ccc(S(N)(=O)=O)cc1 (stereo not drawn)	-3.3	1.3	-4.5	-0.1
Cc1cc(Nc2c(C)cccc2C)n2ncnc2n1	0.1	-0.7	-5.3	0.1
COC(=O)C12CC3C(C1C(C)=NN2C(C)=O)C3(C)C (stereo not drawn)	17.6	-0.3	-5.6	0.4
COc1cc(/C=C(\C#N)C(N)=S)ccc1O	8.8	0.4	9.4	0.1
c1cnc(Nc2nc(NCc3cccnc3)c3ncn(-c4ccsc4)c3n2)nc1	-4.5	0.0	7.0	0.0
CCN1C(=O)c2cccc3c(N)ccc(c23)C1=O	57.0*	-0.5	6.8	0.3
CCC(C)c1ccccc1OCCCNCCN (stereo not drawn)	13.4	0.9	15.2	0.1
Cc1onc(-c2ccccc2Cl)c1C(=O)Nc1ncc([N+](=O)[O-])s1	7.3	-0.1	0.0	0.0
COC(=O)C(C(=O)Nc1ccccc1C)C1CCCC1 (stereo not drawn)	7.3	0.1	-6.3	0.2
CCn1c(CN2CCN(c3ccc(F)cc3)CC2)nc2c1c(=O)n(C)c(=O)n2C	-6.8	3.1	26.6	0.0
C=CCOC(=O)c1cc(-c2ccc(/C=C3\C(=O)N(c4ccc(Cl)c(Cl)c4)N=C3C)o2)ccc1Cl	18.3	-0.6	-3.8	0.0
NC(=O)c1cccc2c1NC(c1cccc([N+](=O)[O-])c1)C1CC=CC21 (stereo not drawn)	14.3	0.2	-5.0	-0.5
CCOC(=O)c1ccccc1NC(=O)c1cccc(Br)c1	-5.6	1.8	2.8	0.1
SMILES	MITF primary	GPR151 activ	TEAD-YAP inh	FBW7 activator
CNC(=O)c1ccccc1Nc1cc(Nc2ccccn2)ncc1C(F)(F)F	-8.4	0.0	83.1*	-0.1
CCOc1cc(CN2CCCC2)ccc1OC	24.8	-1.1	20.3	-0.1
COc1ccccc1N1CCN(C(=O)c2ccc(S(=O)(=O)N3CCOCC3)o2)CC1	2.6	0.9	2.3	0.0
CC(C)(C)OC(=O)N1CCC(Nc2nccc(-c3ccc(S(C)(=O)=O)cc3)n2)CC1	-3.2	2.7	-14.9	0.1
CC(C)(C)NS(=O)(=O)c1cc(Br)cnc1N	-7.3	-0.2	-3.0	-0.1
CC(C)OC(=O)c1sc2nc(-c3ccccc3)ccc2c1N	-1.9	3.6	84.0*	-0.1
Cc1csc(-c2cnc3ccc(NCCCO)nn23)c1	15.8	0.9	34.4*	0.2
CCC1=Nc2cc(C(=O)NCC(OC)OC)ccc2Sc2ccc(C)cc21	-4.3	0.0	60.4*	-0.1
c1ccc(Nc2nc(Nc3ccc(-n4ccnc4)cc3)nc3c2ncn3-c2ccccc2)cc1	7.6	2.6	19.9	0.0
C/C=C/C(=O)Oc1ccccc1/C=C1/N=C(c2ccc(Cl)cc2)OC1=O	18.6	-0.7	36.4*	0.0
COC(=O)c1ccc(-c2ccco2)n1CC(=O)c1ccccc1	14.8	-2.2	-2.7	0.5
COc1ccc(CC(=O)Nc2cc(Nc3ccccc3NC(C)=O)c(C(F)(F)F)cn2)cc1	16.0	-1.4	67.3*	-0.1
O=C(O)c1ccccc1/C=N/Nc1nc2ccccc2s1	4.6	-6.9	93.8*	-0.2
Cc1ccc2nc(C)c(C(=O)NN=C3CCCCCC3)n2c1	-5.1	1.1	57.6*	0.0
Oc1c(C(c2ccc(F)cc2)N2CCCC2)ccc2cccnc12 (stereo not drawn)	10.9	-1.3	79.7*	-1.9
CCOC(=O)C(C)Oc1ccc2c(C)c(C)c(=O)oc2c1C (stereo not drawn)	-6.8	-0.5	-15.7	-0.1
O=C(NCCn1ccc2ccccc21)c1cc([N+](=O)[O-])ccc1Cl	10.8	0.0	32.8*	-0.2
CC(C)N(CCNc1nc(Nc2nc3ccccc3n2C)nc2c1ncn2C(C)C)C(C)C	-6.7	0.5	42.9*	-0.3
O=C(Nc1ccccc1F)c1cnc2ccccn2c1=O	8.8	-2.0	54.3*	-0.1
COc1ccc(CCNc2nc(Nc3ccc4ncccc4c3)ncc2C)cc1	19.9	-0.6	33.4*	0.1
O=C(c1cc(-c2ccc(Cl)cc2)on1)N1CCCCCC1	12.2	0.6	-40.7	0.0
COc1cccc(Nc2nc(N3CCN(CCO)CC3)nc3c2cnn3C)c1	9.9	1.9	41.0*	0.2
CCOC(=O)c1c(Cl)nc(Cl)c(Cl)c1Nc1ccc(OC)cc1	-0.1	1.4	47.3*	0.0
Cc1nc(NC(=O)/C=C/c2ccccc2)sc1C(=O)NCc1ccccc1	1.9	0.9	-4.6	0.2
O=C1OC(c2ccccc2Br)=N/C1=C\c1ccc(Br)cc1	2.7	0.2	-3.9	0.1
SMILES	MITF primary	GPR151 activ	TEAD-YAP inh	FBW7 activator
Cc1nn(-c2ccccc2)c(C)c1/C=N/Nc1cccc(C(=O)O)c1	7.1	-1.4	42.5*	0.4
Cc1ccc(C(=O)C[n+]2cc(-c3ccc(C)cc3)n3c2CCCCC3)cc1	10.3	-1.2	85.6*	0.2
Cc1cccc(NC(=O)Nc2ccccc2C2CC2)c1	-4.5	-0.8	-22.7	0.2
COc1ccc(N2CCn3c(SCc4cccc(C)c4)nnc32)cc1	-3.6	-0.5	8.3	1.9*
O=C1C(Cl)=C(Nc2cccc(O)c2)C(=O)N1c1cccc(Cl)c1Cl	10.4	-1.2	53.2*	-0.1
CCN(CC)C(=O)Cn1c(=O)n(-c2ccccc2)c(=O)c2oc3ccccc3c21	-4.3	1.2	8.1	-0.1

Source: PubChem
